Only some compounds are listed: those with a hit (about 19% of all), similar ones and a draw of the others.
DT40 TDP1 no CPT: qHTS for Inhibitors of human tyrosyl-DNA phosphodiesterase 1 (TDP1): qHTS in cells in absence of CPT | DT40 Tdp1-/- hTDP1 cells, no CPT, ATP luminescence, 48 h | Potency, µM (doses to about 46.2 µM), inactives show top-dose activity change, negative = growth inhibition, hits mostly inhibitors | 420,000 compounds, 15% hits | AID 686978, 2013; further: potency means the concentration at half of the fitted maximal effect; nearly all actives have a fitted effect of over 55% in size
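Growth kinetics read by CellTiter-Glo luminescence after ≥48 hr at 37 °C. Cells: DT40 Tdp1-/- stably carrying human TDP1, 400 per well, compound exposure in the absence of CPT (DMSO vehicle).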
IL1B secr inh: inhibitors of inflammasome signaling (IL-1 beta secretion) | THP-1 LPS/ATP IL-1B secretion, AlphaLISA, 16 h; active compounds read low | activity change, % at 57.5 µM | 360,000 compounds, 4.7% hits | AID 743279; in the data active means activity change below about -50%; inconclusive means mostly about -30% to -49%
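Secreted IL-1B measured by AlphaLISA bead assay after 16 h compound exposure of THP-1 cells; compounds (final up to 57.5 uM) added 1 h before LPS (250 ng/mL) and ATP (1.25 mM) stimulation; lower signal means less secretion.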
HT1080 IDH1KD tx: HT-1080 IDH1 knockdown cell toxicity (counter line); Potency, µM (highest dose often 46.1 µM), for the others: at the top dose activity, negative = toxicity, actives largely listed as cytotoxic; HT-1080 IDH1 knockdown viability, ATP luminescence, 48 h; 360,000 compounds, 2% hits;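 further: potency means the concentration at half of the fitted maximal effect; 0% = DMSO wells and -100% = cell-free medium wells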
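HT-1080-IDH1KD cells (IDH1 knocked down), 750/well in RPMI with 5% FBS, treated with compound 48 h at 37 degrees C. Viability by CellTiter-Glo luminescence, normalised to DMSO and no-cell wells; concentration-response curves classed.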
HT1080-NT tox: kills 2HG-producing HT-1080-NT fibrosarcoma cells. HT-1080-NT fibrosarcoma viability, CellTiter-Glo ATP luminescence, 48 h. Potency, µM (titrated, usually from 46.1 µM), for inactives: top-dose activity, negative = less viability, hits mostly cytotoxic. 360,000 compounds, 1.6% hits. AID 686970;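 further: NT is the 2HG producing partner of a matched IDH1 knockdown line; potency means the concentration at half of the fitted maximal effect; 0% = DMSO-treated cells and -100% = media-only wells without cells; nearly all actives have a fitted effect of over 55% in size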
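Viability of the 2HG-overproducing fibrosarcoma line after 48 hours of compound exposure at 37 degrees C was determined by luminescence with CellTiter-Glo, and concentration-effect curves were then fitted and categorized.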
TDP1 cell CPT: growth inhibition of DT40 Tdp1-/-;hTDP1 cells with camptothecin (screen for TDP1 inhibitors); chicken DT40 Tdp1-/-;hTDP1 cells + 20 nM CPT, ATP luminescence, 48 h; Potency, µM (titrated, usually from 46.2 µM), inactives show at the highest dose activity change, negative = growth inhibition, most hits filed as inhibitors; 420,000 compounds, 12% hits; AID 686979; further: potency means the concentration at half of the fitted maximal effect; nearly all actives have a fitted effect of over 55% in size
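Chicken DT40 Tdp1-/- cells complemented with human TDP1, 400 cells/well, exposed to compounds plus 20 nM camptothecin for at least 48 h at 37 C; viability read as ATP content by CellTiter-Glo luminescence.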
Numbers without * were called inactive; i = inactive; ? = inconclusive; nt = not tested or not shown; [ ] = dose if it differs, or a comment. Unless noted, the call rests on the fitted dose curve; in most records, active means well fitted curve in the direction sought with a large enough effect; inconclusive means small, poorly fitted or top-dose-only effect, or another doubt; inactive means no such curve, though single readings can be large; an effect the other way counts as inactive or inconclusive. Unless noted, on the % scale 0 is the no-effect control and ±100 the full control effect.

SMILES	DT40 TDP1 no CPT	IL1B secr inh	HT1080 IDH1KD tx	HT1080-NT tox	TDP1 cell CPT
Cc1ccccc1C(=O)Nc1cccc(NC(=O)c2ccc(C(C)(C)C)cc2)c1	5.8µM*	nt	nt	nt	8.2µM*
COc1cccc(-c2ccc3ncnc(N4CCOCC4)c3c2)c1	25.9µM*	nt	nt	nt	14.6µM*
Cc1c(C(=O)O)oc2ccc(S(=O)(=O)NC3CCCCCCC3)cc12	0.0%	9.4	11.1%	-4.4%	-16.1%
Cc1nn(Cc2ccccc2)c(Cl)c1/C=C1\NC(=S)NC1=O	3.7%	-63.6*	-22.3%	0.2%	?
COc1ccc(-c2csc(NC(=O)CSCC(=O)Nc3cc(C)on3)n2)c(OC)c1	?	-8.3	2.2%	1.3%	29.1µM*
COc1ccc(N(CC(=O)N2CCN(c3cccc(C)c3)C(C)C2)S(=O)(=O)c2c(C)n[nH]c2C)cc1 (configuration not stated)	?	-60.9*	-20.9%	-4.6%	?
CCOc1ccc(S(=O)(=O)NCc2ccccc2Cl)cc1C(N)=O	?	-58.4*	-8.6%	2.0%	?
Cc1cc(C(=O)N2CCN(c3ccccc3O)CC2)c(C)o1	-10.9%	-5.5	0.9%	7.1%	1.4%
O=C(Nc1cc(Cl)cc(Cl)c1)c1ccc(F)c(S(=O)(=O)NCc2ccccc2Cl)c1	10.3µM*	nt	nt	nt	-99.3%
O=S(=O)(/N=C(/c1ccccc1)N1CCOCC1)c1ccc(Br)cc1	16.4%	-8.1	3.3%	-5.6%	5.0%
COc1ccccc1-c1noc(-c2cc(OC)c(OC)c(OC)c2)n1	23.1µM*	-22.2	-8.4%	-16.0%	?
Cc1cc(C)c(NC(=O)Cn2c(=O)c3cccn3c3ccccc32)c(C)c1	-25.6%	9.7	6.7%	3.5%	?
COc1ccc(CNC(=O)c2ccc3c(c2)N(Cc2ccccc2)CCS3)cc1	14.6µM*	nt	nt	nt	?
NS(=O)(=O)c1ccc(NC(=O)c2ccc(S(=O)(=O)N3CCc4ccccc43)cc2)cc1	?	26.9	-22.2%	-14.8%	?
Cc1ccc(CN(C(=O)COc2ccc([N+](=O)[O-])cc2)c2ccccn2)o1	?	nt	nt	nt	-17.2%
COc1ccc(/C=C/c2sc3ccccc3[n+]2CCCCI)cc1OC	12.6µM*	nt	nt	nt	7.94µM*
COc1ccc(CN2CCCC(C(=O)c3cccc(C(F)(F)F)c3)C2)cc1O (configuration not stated)	-17.6%	4.2	-5.0%	-14.3%	-4.1%
Cc1c(Cl)sn(-c2ccc(Cl)cc2)c1=O	0.0259µM*	?	2.59µM*	25.9µM*	0.259µM*
COc1ccc(NC(=O)c2ccc(Cc3ccc(C)cc3)o2)cc1	?	-6.2	-8.1%	-0.5%	?
O=C(N/N=C/c1c[nH]c2ccccc12)c1[nH]c2ccc(Br)cc2c1-c1ccccc1	3.66µM*	150.6	6.51µM*	7.31µM*	5.8µM*
Oc1ccccc1-n1c(-c2ccccc2)ccc1-c1ccccc1	-25.2%	-80.5*	?	?	?
Cc1cc(-c2nnc(CCC(=O)NCCc3ccccc3F)o2)no1	-4.5%	0.0	-3.6%	-2.6%	-2.8%
O=C(Nc1cccnc1)c1cccc(-c2cc3ccccc3oc2=O)c1	-7.3%	20.2	11.3%	10.7%	34.3%
CCOC(=O)c1ccc(-n2c(-c3ccco3)nc3ccccc3c2=O)cc1	18.4µM*	10.2	15.5%	4.5%	11.6µM*
CC(C)c1onc(C(=O)N2CCCCC2)c1[N+](=O)[O-]	?	-65.2*	0.0%	-0.5%	-18.8%
SMILES	DT40 TDP1 no CPT	IL1B secr inh	HT1080 IDH1KD tx	HT1080-NT tox	TDP1 cell CPT
CCOC(=O)N1CCc2[nH]c3ccc(C)cc3c2C1	23.1µM*	?	-23.3%	?	14.6µM*
Cc1cc2nc(CCN3CCOCC3)n(S(=O)(=O)c3ccc(C(C)(C)C)cc3)c2cc1C	?	11.2	2.9%	-3.7%	18.4µM*
CC1(C)CC(=O)C(C=Nc2ccc(O)cc2)=C(O)C1	23.1µM*	26.3	-2.1%[9.24 µM]	?	?
COc1ccc(C(CNC(=O)c2cc3c(s2)CCC(C)C3)N2CCOCC2)cc1 (configuration not stated)	?	-11.7	-11.4%	-0.2%	23.1µM*
CCOC(=O)c1cnc2c(Cl)cccc2c1NCCCN1CCOCC1	?	-13.6	-4.2%	-10.8%	?
CN(C(=O)COC(=O)c1ccc(C(C)(C)C)cc1)C1CCS(=O)(=O)C1 (configuration not stated)	-3.5%	2.0	1.7%	4.3%	-1.3%
COCCN(CCOC)C(=O)c1ccc(CSc2nc3ccccc3s2)cc1	?	6.4	-12.4%	?	?
O=C(CSc1nnnn1-c1ccc2c(c1)OCO2)NCc1ccccc1	14.6µM*	86.2	12.6µM*	?	14.6µM*
CCN(CC)CC(=O)Nc1ccc(Oc2ccc(NC(=O)CN(CC)CC)cc2)cc1	-14.9%	-58.0*	-9.8%	?	1.4%
CC(=O)N/C(=C/c1ccccc1)c1sc2ccccc2[n+]1CCCCI	11.2µM*	nt	nt	nt	20µM*
Cc1ccc2nc3c(c(Nc4ccc5c(c4)OCCO5)c2c1)CCC3	18.4µM*	-92.2*	?	?	16.4µM*
O=C(Nc1cccc(S(=O)(=O)N2CCCCC2)c1)c1cccs1	?	i	1.5%	2.4%	-15.5%
O=S(=O)(c1cccc2ccccc12)N1CCC2CC1c1cc(-c3ccc4c(c3)OCO4)ccc12 (configuration not stated)	?	27.2	23.3%	?	?
CCC1CN(CC(=O)NC(C)CO)Cc2cc(OC)ccc2O1 (configuration not stated)	-8.0%	nt	nt	nt	14.1%[9.04 µM]
COc1ccc(NC(=O)C2Cc3c(-c4cccc(F)c4)ccnc3O2)cc1OC (configuration not stated)	4.61µM*	-15.3	?	?	7.31µM*
CCCCCCn1c(=O)n2n(c1=O)[C@@H]1CN(S(=O)(=O)c3ccc(C)cc3)C[C@]1(O)[C@@H](OC(=O)NC1CCCC1)C2	?	-20.6	-16.8%	-1.1%	?
CCCN1C(=O)c2ccccc2NC1c1ccc(O)c(OCC)c1 (configuration not stated)	-7.5%	13.7	4.0%	0.8%	-0.3%
CC(CNC(=O)Cn1ccc(N)nc1=O)c1ccccc1 (configuration not stated)	7.5%	-4.2	-0.2%	26.9%	-23.1%
COC1OC(COCc2ccccc2)C(N)C(OCc2ccccc2)C1OCc1ccccc1 (configuration not stated)	?	?	?	-21.2%	?
CCOC(=O)CCN1C(=O)c2ccccc2Sc2ncccc21	-24.1%	12.6	12.6%	12.9%	-11.3%
COc1ccc(Cn2cc(CN3CC(N4CCN(CCO)CC4)CS3(=O)=O)nn2)cc1 (configuration not stated)	-14.1%	16.6	0.7%	20.6%	-0.8%

Assay outcomes (PubChem BioAssay)
